Measured values from PubChem BioAssay AID1578 (Sanford-Burnham Center for Chemical Genomics, 2009).
About 3,000 (1%) of roughly 290,000 compounds were called active. Cut-off read from the data, not from the text of the source: active = inhibition mostly above about 36% (no sharp cut-off); inactive = mostly below about 34%. Shown is part of a subset that was picked to be rich in actives.

Experiment: inhibition of NOD1-driven NF-kB reporter – cell-based, luminescence, uHTS, primary screen (AID 1578);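 note: HEK-293T reporter cells stimulated with the NOD1 agonist gamma-tri-DAP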
Details: NOD1-driven NF-kB luciferase reporter cells, at 4 µM, active compounds read high

inhibition, inactive:
O=C(CS(=O)c1ccc(C(F)(F)F)cc1[N+](=O)[O-])Oc1ccc(Cl)cc1 (centres undefined) 15.4%
O=C(N/N=C/c1cc(Br)cc([N+](=O)[O-])c1O)c1ccc(NC(=O)c2ccc(F)cc2)cc1 7%
O=C(/C=C/c1ccc(OCCCF)cc1)Nc1ccnc(-c2cccnc2)n1 8.2%
CNC(=O)c1ccccc1S(=O)c1ccccc1COC(C)=O (centres undefined) -5.2%
Cc1cccc(Cn2c(C)nc3c(N)c(C)c(C)cc32)c1 -13.6%
COc1cscc1C(N)=O 6.7%
Nc1[nH]c(N=NC(=O)c2ccccc2)c2ccccc12 -58.4%
CCC(C)(C)c1ccc(OCCCC[n+]2ccc(C)cc2)c(C(C)(C)CC)c1 43.7%
O=C(O)C1CCCN(S(=O)(=O)c2ccc(Cl)s2)C1 (centres undefined) -19.7%
CN(C)c1ccc(NC(=O)C(=O)C2C(=O)Nc3ccccc32)cc1 (centres undefined) -9.3%
CCOc1cccc(NC(=O)C2CC(=O)N(C)C(=Nc3ccccc3)S2)c1 (centres undefined) 5.5%
Cc1ccc(NC(=O)C2CCC(CNC(=O)[C@@H]3Cc4ccccc4CN3)CC2)cc1 (some centres undefined) -2.3%
Cc1ccc(NC(=O)c2cc(C)nc3ccccc23)c(C)c1 -34.7%
Cn1cc([N+](=O)[O-])c(C(=O)Nc2nccs2)n1 -14.6%
Cc1nc2ncnn2c(N2CCN(C(=O)c3cccc(F)c3)CC2)c1Cc1ccccc1 -1.9%
Cc1ccc(NC(=O)C(=O)NCc2ccccn2)cc1 -47.6%
Cc1ccc(C2=[N+]([O-])C3(CCCCC/C3=N\O)N(O)C2(C)C)o1 (centres undefined) 14.4%
NC(=O)c1c(NC(=O)c2ccccc2Cl)sc2c1CCC2 -50%
Cc1[nH]n(-c2cccc3ccccc23)c(=O)c1/C=N/NC(=O)c1cccc([N+](=O)[O-])c1 -8.2%
Cc1ccc2sc(NC(=O)CSc3nc(C)cc(C)c3C#N)nc2c1 -16.6%
Cc1[nH]c(=O)[nH]c(=O)c1S(=O)(=O)Nc1ccc(Oc2ccccc2)cc1 -23.1%
CC(C)(C)n1nc2c(c1NC(=O)c1cc(Cl)ccc1[N+](=O)[O-])CS(=O)(=O)C2 19.5%
COC(=O)CN1C(=S)N(Cc2ccccc2)C(=O)C1CC(=O)Nc1ccc(Br)cc1 (centres undefined) 28.8%
COc1ccc(C2/C(=C(/O)c3ccc(C)cc3)C(=O)C(=O)N2C)c(OC)c1 (centres undefined) -29.5%
COc1ccc(CN2CCN(C(=O)CCC(=O)Nc3nnc(C4CCCCC4)s3)CC2)cc1F 26.9%
Cc1cc(NC(=O)c2ccc(Br)o2)ccc1NC(=O)c1ccco1 -55.3%
O=C(COc1ccccc1Cl)NCCCNC(=O)c1cnccn1 27.3%
c1ccc(-c2nc3cnccn3c2Nc2ccc3c(c2)OCCO3)cc1 -26.2%
CN(Cc1ccccc1)C(=O)c1ccccc1NC(=O)c1ccccc1 -20.6%
Cc1ccc(O)c(C(CC(=O)NCc2ccco2)c2ccccc2)c1 (centres undefined) -21.1%
CN(CCCN1CCOCC1)C(=O)c1cc(COc2cccc(C(F)(F)F)c2)on1 -8.6%
O=C(Cn1c(=O)oc2ccccc21)NC(=O)NCc1ccco1 -3.9%
Cc1cccc(C(=O)N=c2sccn2C)c1[N+](=O)[O-] -69.7%
Cc1c(C)[n+](=O)c2c(n1[O-])C(Br)CCC2Br (centres undefined) -7.3%
COc1ccc(-c2cnnc(N/N=C/c3ccc(O)cc3)n2)cc1 -15.9%
CCc1nc(CN2CCN(c3ccc(C(F)(F)F)cn3)CC2)c(C)[nH]1 -4.8%
C=CCN(CC=C)CC(=O)Nc1cccc(Oc2cnccn2)c1 1.4%
CCOc1ccc(NC(=O)Nc2cc(OCC(F)(F)F)cc(OCC(F)(F)F)c2)cc1 -32.9%
CC1=CC(C)(C)Nc2ccc(OC(=O)c3cccnc3)cc21 34.3%
Cc1cc(NS(=O)(=O)c2ccc(NC(=O)c3ccco3)cc2)no1 9.2%
CCOC(=O)NC(=O)/C(C#N)=N\Nc1ccc(Cl)cc1 -37.5%
CC1CCCN(CC(=O)Nc2ccc(S(=O)(=O)N3CCCCCC3)cc2)C1 (centres undefined) -8.7%
COCCCNc1ncnc2c1[nH]c1ccccc12 -16.9%
O=C(Cc1ccccc1)NCCc1cn2ccsc2n1 -3.8%
Cc1cc(C(=O)COC(=O)CN(C)S(=O)(=O)c2ccc(Cl)cc2)c(C)n1Cc1cccs1 -20.9%
N#CC1(c2ccccc2)CCCN1C(=O)c1ccc(Br)cc1 (centres undefined) -11.6%
CC(=O)C1=C(O)C(=O)N(c2nccs2)C1c1ccccc1 (centres undefined) -8.5%
COc1cccc(CC(=O)N2CCC(CCC(=O)Nc3cccc(OC)c3)CC2)c1 -3.8%
CCOc1cc(Br)cc(/C=C2\SC(=Nc3ccccc3)NC2=O)c1O -86.1%
C=CCC1(CC=C)CCCN1C(=O)c1cc(COc2ccc(F)c(F)c2)on1 -18.8%
COc1ccc(-c2c3c(cc(C)[n+]2[O-])oc2ccc(OC)cc23)cc1 -20%
O=C(Nc1ccc2oc(-c3ccncc3)nc2c1)c1ccc([N+](=O)[O-])o1 22.8%
CCCCNC(=O)c1cc2c(=O)n(CC)c3ccccc3c2s1 -5.9%
COc1ccc(-c2csc(NC(=O)CN3C(=O)CCC3=O)n2)cc1 -30.6%
CCOC(=O)Cc1cnc(NC(=O)Cn2nnc(-c3ccc(OCC)cc3)n2)s1 0.4%
O=C(NCc1ccccc1)C1CCC(CNS(=O)(=O)c2cccs2)CC1 (centres undefined) -1.7%
Cc1cc(C)c(C)c(S(=O)(=O)NCC(=O)NCC2CCCCC2)c1C -8.5%
CC(=O)n1cc(CO)c2ccccc21 -5.2%
CCOC(=O)N1CCN(C(=O)c2ccc3c(c2)N(Cc2ccc(C)cc2)CCS3)CC1 45.5%
Cc1cc(=O)[nH]c(SCC(=O)Nc2ccc(F)c([N+](=O)[O-])c2)n1 -19.5%
Cc1ccc(C)c(OC(=O)c2cccnc2)c1 -20.5%
CCOc1cc(C(=O)NN2CCOCC2)cc(OCC)c1OCC -21.5%
CCCOC(=O)c1cc(=O)[nH]c2ccccc12 -5.2%
N=c1c2c(n(Cc3ccc(F)cc3)c3c1CCC3)CCCC2 22.1%
CSCC[C@H](N)C(=O)NCC1CCC(C(=O)Nc2ccc3c(c2)OCO3)CC1 (some centres undefined) -1.6%
COc1ccc(Sc2ccc(/C=C3\C(=O)NN(c4ccccc4)C3=O)o2)cc1 -2.5%
CCCCNC(=O)[C@H](Cc1c[nH]c2ccccc12)NC(=O)c1ccccc1Cl -18.4%
O=S(=O)(c1cccs1)N1CCN(Cc2nc3ccccc3s2)CC1 -23.6%
COc1ccc(CC(=O)OCC(=O)NCCc2ccccc2)cc1OC -25.2%
COc1ccc(C(=O)NCc2nnc(SCC(=O)N3CCCC3)o2)cc1 -25.5%
COc1ccc(C(=O)Nc2cc(C)on2)cc1[N+](=O)[O-] -31.1%
COc1ccc(OC)c(C2=NS(=O)(=O)N(C)C(C(=O)N3CCC4(CC3)OCCO4)=C2)c1 -6.5%
Cc1c(Cl)cccc1NC(=O)Nc1c(C)n(C)n(-c2ccccc2)c1=O -22.5%
COc1cc(C(=O)NC2CC(C)(C)NC(C)(C)C2)cc(OC)c1OC -31.3%
Cc1noc2ncnc(N3CCN(c4ccc(F)cc4)CC3)c12 -41.6%
Cc1ccsc1C(=O)OCc1csc(-c2ccccc2)n1 -65.5%
Cc1cc(C)n(CC(=O)NCc2cc(-c3nn(C)c(=O)c4ccccc34)ccc2C)n1 -14%
CCc1ccc(-c2nn(-c3ccccc3)cc2C2SCC(=O)N2Cc2ccco2)cc1 (centres undefined) 11.4%
CCOc1cc(C2/C(=C(/O)c3ccc(OC)cc3)C(=O)C(=O)N2CC2CCCO2)ccc1O (centres undefined) -1.7%
O=C(CSc1nnc(CNC(=O)c2cccs2)o1)Nc1ccc(Br)cc1 -31.8%
O=Cc1c(C(=O)O)n(CC(=O)O)c2ccccc12 -37%
CC1CN(Cc2c(O)ccc3c(=O)c(-c4ccccc4)coc23)CC(C)O1 (centres undefined) -13.3%
COc1ccc(C(C)C)cc1S(=O)(=O)N1CCC(C(=O)NCc2cccnc2)CC1 -9.3%

inhibition, active:
[O-][n+]1c2c(c3c4non(O)c4ccc31)CCCC2 79.7%
Oc1ccc(Br)cc1-c1ccnn1-c1ccccc1 82.1%
CC(C)(C)c1nnc(N/N=C/c2cc(Br)ccc2O)n(N)c1=O 68.7%
Cc1[nH]n(-c2ccccc2)c(=O)c1/C=N/N1C(=O)c2ccc3c4c(ccc(c24)C1=O)CC3 90.8%
CCOc1ccc(OCc2cccc(C(=O)O)c2)cc1 97.5%
CC(C)(C)c1[nH]nc2c1C(c1ccsc1)C(C#N)=C(N)O2 (centres undefined) 59.2%
CSC1=C(C#N)C(=O)NC(c2ccc(Cl)cc2)S1 (centres undefined) 45%
O=C(Nc1cccc(Cl)c1)Nc1nnc(-c2ccncc2)s1 95.7%
O=C1C=C(NCc2ccccc2)c2ccccc2C1=O 78.8%
COc1ccc(-c2nc(-c3ccccn3)no2)cc1 99%
O=C(O)CCc1cc(I)c(Oc2ccc(O)c(I)c2)c(I)c1 51.7%
CN1C2CCC1/C(=C\c1ccc(F)cc1)C(=O)/C2=C/c1ccc(F)cc1 77.7%
O=c1[nH]c(/C(Cl)=C/c2cc(Cl)ccc2O)nc2cc(Cl)ccc12 81.7%
Cc1cccc(CSC(Nc2ccc(F)cc2)=C(C#N)C#N)c1 83.7%
Cn1ncc2c(O/N=C(\N)c3ccc(C(C)(C)C)cc3)ncnc21 98.4%
O=C(NC(=S)Nc1cccc2cnccc12)c1ccccc1 80.9%
